From ChEMBL document CHEMBL3988442, “University of Dundee, Small-Polar-MMV Screening Library” (2021) come the findings set out here.

For some of these results: Measured potencies and affinities stand elsewhere.

Design in all cases: scale not given: direction of the effect not stated beside the values
The target of experiment [1] is Protein translocase subunit SecA (Escherichia coli (strain K12)) (UniProt P10408). Nature of the experiment: Assay to Identify E. coli SecA ATPase Inhibitors. It counts as functional. To be noted: 30 µM.
Experiment [2] addresses T1, Ubiquitin-activating enzyme e1, putative (Leishmania donovani (strain BPK282A1)) (UniProt E9BSI1).
T1 sequence (whole entry): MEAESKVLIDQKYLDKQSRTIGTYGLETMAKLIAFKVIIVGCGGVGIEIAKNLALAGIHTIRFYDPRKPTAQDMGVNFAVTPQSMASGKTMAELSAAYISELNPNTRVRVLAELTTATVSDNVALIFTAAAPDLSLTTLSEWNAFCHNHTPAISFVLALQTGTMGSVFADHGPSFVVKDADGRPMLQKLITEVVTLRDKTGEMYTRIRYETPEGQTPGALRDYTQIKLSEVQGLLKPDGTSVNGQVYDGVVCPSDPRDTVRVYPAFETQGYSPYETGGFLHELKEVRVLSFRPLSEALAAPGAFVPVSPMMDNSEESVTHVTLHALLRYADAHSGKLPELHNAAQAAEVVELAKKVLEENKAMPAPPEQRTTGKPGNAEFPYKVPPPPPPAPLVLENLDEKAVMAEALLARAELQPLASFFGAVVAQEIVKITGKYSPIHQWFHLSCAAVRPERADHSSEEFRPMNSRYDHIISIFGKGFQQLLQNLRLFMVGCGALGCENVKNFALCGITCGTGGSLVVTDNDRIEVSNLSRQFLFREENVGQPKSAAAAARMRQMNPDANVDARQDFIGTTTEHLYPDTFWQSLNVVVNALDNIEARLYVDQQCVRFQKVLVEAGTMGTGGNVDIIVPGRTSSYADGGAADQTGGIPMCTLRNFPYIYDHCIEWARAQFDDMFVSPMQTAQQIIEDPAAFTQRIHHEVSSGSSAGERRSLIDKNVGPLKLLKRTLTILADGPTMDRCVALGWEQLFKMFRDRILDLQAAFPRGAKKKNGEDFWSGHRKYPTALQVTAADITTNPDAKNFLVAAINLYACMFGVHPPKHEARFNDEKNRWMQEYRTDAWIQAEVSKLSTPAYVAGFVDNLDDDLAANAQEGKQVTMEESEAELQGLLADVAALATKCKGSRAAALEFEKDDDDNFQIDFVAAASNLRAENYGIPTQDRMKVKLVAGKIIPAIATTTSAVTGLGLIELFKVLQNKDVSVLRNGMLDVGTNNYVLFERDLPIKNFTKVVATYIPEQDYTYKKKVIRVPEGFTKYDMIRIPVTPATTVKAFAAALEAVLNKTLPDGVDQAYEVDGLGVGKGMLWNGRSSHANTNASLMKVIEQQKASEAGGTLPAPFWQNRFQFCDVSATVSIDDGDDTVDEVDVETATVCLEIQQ
Nature of the experiment: Leishmania donovani Ubiquitin Activating Enzyme (LdE1). The format is functional. To be noted: 30 µM.

Experiment [3] concerns the target AMP-activated protein kinase, AMPK (Homo sapiens) (UniProt P54646+O43741+P54619+Q9UGJ0+Q9Y478+Q13131+Q9UGI9). Kind of experiment: AMP-dependent Kinase enzyme assay. An in vitro enzyme assay that detects ADP turnover that is directly proportional to AMPK activity. This uses naive AMPK that is activated during the assay with MK-8722. To be noted: 30 µM. It counts as functional.

For experiment [4], the target named is Sialic acid-binding Ig-like lectin 9 (Homo sapiens) (UniProt Q9Y336). Kind of experiment: Hs-Siglec9 ALPHAscreen SOP 20170721. To be noted: 10 µM. A general note: In Alpha technology, singlet oxygen from a donor bead excites a nearby acceptor bead.
In experiment [5] the test system is Trypanosoma cruzi. Kind of experiment: Trypanosoma cruzi phosphomannomutase and mannose-1-phosphate guanylyltransferase assay. It counts as functional. Particulars: 10 µM.
For experiment [6], the target named is T2, Arginase-2, mitochondrial (Homo sapiens) (UniProt P78540).
T2 sequence (whole entry): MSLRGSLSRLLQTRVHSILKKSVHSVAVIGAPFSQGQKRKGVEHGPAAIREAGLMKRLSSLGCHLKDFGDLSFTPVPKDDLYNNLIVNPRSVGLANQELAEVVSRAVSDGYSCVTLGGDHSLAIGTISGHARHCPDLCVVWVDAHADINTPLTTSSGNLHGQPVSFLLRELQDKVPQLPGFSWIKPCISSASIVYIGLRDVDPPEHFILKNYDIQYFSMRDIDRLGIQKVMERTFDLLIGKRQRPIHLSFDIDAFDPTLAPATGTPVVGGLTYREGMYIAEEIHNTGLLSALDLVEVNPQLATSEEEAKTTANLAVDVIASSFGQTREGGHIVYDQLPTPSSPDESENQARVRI
Kind of experiment: in vitro enzyme assay to detect the production of urea directly proportional to the activity of Arginase II. Further: in the data most compounds retested in dose-response had high values. The format is functional. To be noted: 33.3 µM.

In experiment [7] the target is T3, Proteasome subunit beta (Trypanosoma cruzi) (UniProt O96673).
T3 sequence (whole entry): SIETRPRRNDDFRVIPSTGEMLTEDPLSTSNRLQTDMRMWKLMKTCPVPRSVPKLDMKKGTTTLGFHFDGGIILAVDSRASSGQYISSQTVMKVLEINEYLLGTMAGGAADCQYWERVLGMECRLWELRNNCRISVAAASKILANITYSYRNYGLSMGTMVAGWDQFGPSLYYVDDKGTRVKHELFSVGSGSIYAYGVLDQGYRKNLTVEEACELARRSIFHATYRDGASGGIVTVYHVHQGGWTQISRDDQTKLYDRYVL
Nature of the experiment: Trypanosoma cruzi proteasome chymotrypsin-like activity (TcProtChymo) assay. Further: in the data most compounds retested in dose-response had high values. Particulars: 9.37 µM. The format is functional.

The species entered for experiment [8] is Homo sapiens. Kind of experiment: To identify inhibition of the IFN signalling (Jak-Stat) pathway via expression of an eGFP reporter gene under the control of an IFN-stimulated response element (ISRE) containing MxA promoter. Particulars: 30 µM. It counts as functional. For orientation: Reporter assays use an easily measured gene product as a stand-in for the process of interest.

The target of experiment [9] is T4, Tyrosyl-tRNA synthetase, putative (Trypanosoma cruzi (strain CL Brener)) (UniProt Q4DSP6).
T4 sequence (whole entry): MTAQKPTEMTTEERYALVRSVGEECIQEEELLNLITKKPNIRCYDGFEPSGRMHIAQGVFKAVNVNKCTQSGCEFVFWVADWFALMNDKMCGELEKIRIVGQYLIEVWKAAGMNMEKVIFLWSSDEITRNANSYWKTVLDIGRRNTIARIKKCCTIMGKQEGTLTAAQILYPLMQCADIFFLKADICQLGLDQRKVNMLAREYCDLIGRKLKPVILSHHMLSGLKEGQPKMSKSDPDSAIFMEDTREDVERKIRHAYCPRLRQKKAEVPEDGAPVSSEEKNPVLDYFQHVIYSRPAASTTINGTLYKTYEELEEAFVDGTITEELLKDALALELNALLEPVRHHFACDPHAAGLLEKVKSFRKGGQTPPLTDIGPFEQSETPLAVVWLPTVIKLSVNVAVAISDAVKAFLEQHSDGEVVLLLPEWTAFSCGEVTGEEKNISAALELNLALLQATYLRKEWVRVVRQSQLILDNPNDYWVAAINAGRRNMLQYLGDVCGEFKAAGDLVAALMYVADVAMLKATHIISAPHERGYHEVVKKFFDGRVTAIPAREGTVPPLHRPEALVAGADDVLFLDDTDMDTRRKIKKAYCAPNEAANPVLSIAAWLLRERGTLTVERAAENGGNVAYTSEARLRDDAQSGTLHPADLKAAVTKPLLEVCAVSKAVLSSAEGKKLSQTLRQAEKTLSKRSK
Kind of experiment: Trypanosoma cruzi tyrosyl tRNA synthetase (TcYRS) _High Tyrosine SOP. Further: in the data most compounds retested in dose-response had high values. Particulars: 30 µM. The format is functional.

The target in experiment [10] is T4, Tyrosyl-tRNA synthetase, putative (Trypanosoma cruzi (strain CL Brener)). Nature of the experiment: Trypanosoma cruzi tyrosyl tRNA synthetase (TcYRS) SOP. The format is functional. To be noted: 30 µM.
Experiment [11] concerns the target Chromo domain-containing protein 1 (Saccharomyces cerevisiae (strain ATCC 204508 / S288c) (Baker's yeast)) (UniProt P32657). Kind of experiment: ScCHD-1 Enzyme Inhibition Assay. Further: in the data most compounds retested in dose-response had high values. To be noted: 30 µM. It counts as functional.

Protein translocase subunit SecA (Escherichia coli (strain K12)), sequence (P10408 whole entry): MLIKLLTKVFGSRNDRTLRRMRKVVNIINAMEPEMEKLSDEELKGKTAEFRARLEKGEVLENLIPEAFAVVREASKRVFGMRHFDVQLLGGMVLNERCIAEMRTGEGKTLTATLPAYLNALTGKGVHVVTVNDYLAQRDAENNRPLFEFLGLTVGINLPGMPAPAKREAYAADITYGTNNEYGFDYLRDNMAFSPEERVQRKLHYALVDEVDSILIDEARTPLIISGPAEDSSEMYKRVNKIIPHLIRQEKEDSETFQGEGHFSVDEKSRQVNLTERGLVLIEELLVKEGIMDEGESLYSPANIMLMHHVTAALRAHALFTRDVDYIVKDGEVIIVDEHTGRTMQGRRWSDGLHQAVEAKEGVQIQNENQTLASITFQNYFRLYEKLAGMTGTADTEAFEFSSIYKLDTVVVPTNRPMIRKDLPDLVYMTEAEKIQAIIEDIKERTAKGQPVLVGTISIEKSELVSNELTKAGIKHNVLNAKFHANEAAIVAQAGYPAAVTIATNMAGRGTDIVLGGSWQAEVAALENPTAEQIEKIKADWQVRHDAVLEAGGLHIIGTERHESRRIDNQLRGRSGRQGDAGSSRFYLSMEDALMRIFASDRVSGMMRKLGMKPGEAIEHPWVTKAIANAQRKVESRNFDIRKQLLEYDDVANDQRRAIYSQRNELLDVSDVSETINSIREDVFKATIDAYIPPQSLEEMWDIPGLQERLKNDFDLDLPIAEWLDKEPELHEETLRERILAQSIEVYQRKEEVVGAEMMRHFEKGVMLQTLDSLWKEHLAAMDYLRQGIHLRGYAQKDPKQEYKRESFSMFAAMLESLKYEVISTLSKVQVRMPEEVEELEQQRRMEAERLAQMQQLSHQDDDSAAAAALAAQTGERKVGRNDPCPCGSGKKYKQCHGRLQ
Chromo domain-containing protein 1 (Saccharomyces cerevisiae (strain ATCC 204508 / S288c) (Baker's yeast)), sequence (P32657 whole entry, the tested form may be a part): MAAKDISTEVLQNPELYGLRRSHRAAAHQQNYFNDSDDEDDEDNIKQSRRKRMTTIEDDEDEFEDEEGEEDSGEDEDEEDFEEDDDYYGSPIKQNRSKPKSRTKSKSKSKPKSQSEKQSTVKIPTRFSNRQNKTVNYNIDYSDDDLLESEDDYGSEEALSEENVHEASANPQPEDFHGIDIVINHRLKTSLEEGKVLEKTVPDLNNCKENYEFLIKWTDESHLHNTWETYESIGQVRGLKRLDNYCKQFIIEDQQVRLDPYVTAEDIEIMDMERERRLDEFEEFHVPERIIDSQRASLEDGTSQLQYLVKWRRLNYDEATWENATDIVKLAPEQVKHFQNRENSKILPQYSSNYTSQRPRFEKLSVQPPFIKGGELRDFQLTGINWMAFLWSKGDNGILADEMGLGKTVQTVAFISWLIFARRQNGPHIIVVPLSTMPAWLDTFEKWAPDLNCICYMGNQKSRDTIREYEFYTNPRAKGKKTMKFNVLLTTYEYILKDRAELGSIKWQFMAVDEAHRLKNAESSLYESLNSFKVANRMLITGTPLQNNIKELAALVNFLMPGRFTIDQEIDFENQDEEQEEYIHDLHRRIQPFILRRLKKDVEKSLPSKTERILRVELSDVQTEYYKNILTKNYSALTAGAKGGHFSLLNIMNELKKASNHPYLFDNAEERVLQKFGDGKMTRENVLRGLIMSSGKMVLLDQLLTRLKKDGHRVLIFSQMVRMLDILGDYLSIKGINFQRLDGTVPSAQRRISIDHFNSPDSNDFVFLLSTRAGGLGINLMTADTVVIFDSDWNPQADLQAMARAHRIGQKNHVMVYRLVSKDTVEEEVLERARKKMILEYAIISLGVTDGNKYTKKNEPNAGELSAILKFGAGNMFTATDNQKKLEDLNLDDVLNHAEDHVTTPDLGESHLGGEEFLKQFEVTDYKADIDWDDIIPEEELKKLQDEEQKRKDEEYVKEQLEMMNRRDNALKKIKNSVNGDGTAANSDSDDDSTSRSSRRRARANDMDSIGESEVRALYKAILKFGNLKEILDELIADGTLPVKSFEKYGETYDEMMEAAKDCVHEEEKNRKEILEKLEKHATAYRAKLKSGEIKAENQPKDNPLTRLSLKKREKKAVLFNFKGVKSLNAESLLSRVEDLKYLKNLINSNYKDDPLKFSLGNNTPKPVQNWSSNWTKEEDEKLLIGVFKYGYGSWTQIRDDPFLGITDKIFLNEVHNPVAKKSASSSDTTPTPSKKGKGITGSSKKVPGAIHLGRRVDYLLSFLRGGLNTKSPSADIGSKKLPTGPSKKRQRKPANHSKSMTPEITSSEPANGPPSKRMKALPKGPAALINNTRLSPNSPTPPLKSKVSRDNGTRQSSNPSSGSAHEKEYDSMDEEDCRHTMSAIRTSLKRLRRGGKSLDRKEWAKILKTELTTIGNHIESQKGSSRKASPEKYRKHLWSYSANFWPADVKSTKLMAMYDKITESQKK
Sialic acid-binding Ig-like lectin 9 (Homo sapiens), sequence (Q9Y336 whole entry): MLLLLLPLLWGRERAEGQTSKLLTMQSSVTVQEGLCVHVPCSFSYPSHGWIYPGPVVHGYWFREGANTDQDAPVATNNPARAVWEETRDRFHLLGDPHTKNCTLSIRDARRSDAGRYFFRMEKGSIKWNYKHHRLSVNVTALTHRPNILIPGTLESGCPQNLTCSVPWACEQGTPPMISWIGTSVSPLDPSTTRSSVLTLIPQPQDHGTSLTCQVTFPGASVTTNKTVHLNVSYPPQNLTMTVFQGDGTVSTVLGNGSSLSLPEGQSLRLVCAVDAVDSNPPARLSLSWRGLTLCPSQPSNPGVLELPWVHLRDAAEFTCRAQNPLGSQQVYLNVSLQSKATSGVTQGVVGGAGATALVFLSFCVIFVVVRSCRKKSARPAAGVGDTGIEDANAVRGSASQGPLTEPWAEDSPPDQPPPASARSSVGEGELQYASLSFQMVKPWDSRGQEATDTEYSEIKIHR

For the molecule `NC(=O)C1CCN(c2nc3nccc(-c4ccccn4)c3c(=O)[nH]2)CC1`, the Percent Effect in experiment [1] was -4.8%; in experiment [2], 18.4%; in experiment [3] it was 0.528%; in experiment [4] it was -4.82%; in [5] it was 0.0974%; in [6], -2.37%. Moreover, the Percent Effect came to 22% in [7]; 2.93% in [8]; 8.51% in experiment [9]; 23.4% in [10]; 7.17% in [11].
With `CCc1nc2n(n1)CC(NCc1ncc(-c3ccccc3)o1)CC2` (stereo unspecified), the Percent Effect was -1.59% in experiment [1]; -2.63% in [2]; 0.215% in [3]; 5.65% in experiment [4]; 1.21% in experiment [5]; 1.8% in [6]. The Percent Effect is 4.65% in experiment [7]; -5.2% in experiment [8]; 3.45% in [9]; -23.5% in experiment [10]; -5.56% in experiment [11].
`CCc1nc(CN(C)CC2CCN(CCO)CC2)no1`: the Percent Effect in experiment [1] was 0.69%; in experiment [2], 2.7%; in experiment [3], -8.99%; in experiment [4] it was 9.52%; in experiment [5] it was 6.56%; in experiment [6], 10%. Moreover, the Percent Effect in experiment [7] is -1.55%; in experiment [8], -14.8%; in [9], 2.65%; in experiment [10] it was 9.76%; in experiment [11], -0.692%.
Consider `Cc1ccc(N2CCCC(NCC(=O)NC3CCOCC3)C2)nn1` (stereo unspecified), for which the Percent Effect in experiment [1] was -5.04%; in experiment [2], -3.8%; in [3], -5.1%; in [4], 4.11%; in [5] it was -1.13%; in [6], 4.95%. Moreover, the Percent Effect in [7] is 3.94%; in experiment [8] it was -13.5%; in experiment [9] it was 0%; in experiment [10] it was 5.06%; in experiment [11] it was -2.4%.
For `Cn1c(C(F)(F)F)nn(CCNC(=O)c2cnc3ccccc3n2)c1=O`, the Percent Effect is -2.81% in experiment [1]; 13.7% in experiment [2]; 4.14% in [3]; 14.5% in [4]; 3.33% in [5]; 0.909% in experiment [6]. Also, the Percent Effect is -1.95% in [7]; -0.549% in [8]; 3.23% in [9]; 12.5% in [10]; -3.18% in experiment [11].
On to `O=C(c1ccco1)N1CCCC(c2cc(C(F)F)n3ncnc3n2)C1` (stereo unspecified), for which the Percent Effect in experiment [1] is -1.42%; in [2] it was 4.05%; in experiment [3] it was 9.33%; in experiment [4], 28.2%; in experiment [5] it was -8.5%; in experiment [6] it was 3.02%. Further, the Percent Effect in experiment [7] worked out at 3.9%; in experiment [8], 7.52%; in [9], 0%; in [10], 3.9%; in experiment [11] it was 3.66%.
As to `CCc1nc2ccccc2c(=O)n1CC1(O)CCN(S(C)(=O)=O)CC1`, the Percent Effect was -1.91% in experiment [1]; 17.6% in experiment [2]; 10.4% in experiment [3]; 9.5% in experiment [4]; 1.58% in experiment [5]; 7.66% in experiment [6]. The Percent Effect is 10.8% in experiment [7]; 17.4% in experiment [8]; 5.38% in experiment [9]; 14.3% in [10]; -11.7% in [11].
On to `CN1C(=O)C(C)(C)COc2cc(NS(=O)(=O)c3ccccc3)ccc21`, for which the Percent Effect in [1] was -2.86%; in experiment [2], 8.22%; in experiment [3], -14%; in experiment [4] it was 10.6%; in [5], -0.979%; in experiment [6], 2.27%. Also, the Percent Effect is 14.2% in [7]; 46.6% in [8]; -8.6% in experiment [9]; 12.5% in experiment [10]; -7.69% in experiment [11].
As for `CCN1CCN(C2CCN(Cc3nc4ccccc4o3)CC2)C1=O`, the Percent Effect is -1.89% in experiment [1]; 10.4% in [2]; 0.349% in experiment [3]; -1.67% in experiment [4]; 1.67% in experiment [5]; -2.74% in experiment [6]. Moreover, the Percent Effect in [7] is 14.2%; in [8], -19%; in experiment [9] it was 7.62%; in experiment [10], 21.2%; in [11], -20.3%.
`O=C(c1ccc(=O)[nH]n1)N1CC(c2nc(Cc3ccccc3)no2)C1`: the Percent Effect in experiment [1] is -2.52%; in experiment [2], 8.22%; in [3], -1.62%; in [4], 7.99%; in experiment [5] it was 3.33%; in experiment [6], 20.9%. For the same molecule, the Percent Effect in experiment [7] is 14.4%; in [8] it was 0.0834%; in experiment [9] it was 6.45%; in [10], 20%; in experiment [11], -5.6%.
Turning to `Cc1ccc(OCCNC(=O)C(C)n2cncn2)cc1` (stereo unspecified), the Percent Effect in [1] was -1.61%; in experiment [2], 15.2%; in experiment [3], 7.61%; in experiment [4], -6.9%; in experiment [5] it was -9.91%; in experiment [6] it was 0.38%. Besides, the Percent Effect was 11.1% in experiment [7]; 35.3% in experiment [8]; -1.48% in experiment [9]; 3.8% in [10]; -3.56% in experiment [11].
